Source: PubChem BioAssay (several laboratories)
PolyA inh: polyadenylation inhibitors in yeast reporter cells, primary screen, luminescence, S. cerevisiae; S. cerevisiae SKY197-pL101 polyadenylation reporter, beta-gal luminescence; efflux-impaired pdr1/pdr3 knockout yeast; score 100 = 6 SD above DMSO; activity score, % at 12 µM; 300,000 tested, 0.02% active; AID 1875, 2009;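 active = lowest replicate activity score at least 50, where 100 means six control SD above control mean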;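 also: yeast exposed to compound for 9 h at 30 °C; higher score means more reporter readthrough which indicates perturbed polyadenylation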
Mot1-301 SUMO: yeast Mot1-301 growth rescue at high temperature, primary screen, SUMOylation pathway inhibitor project, S. cerevisiae, ATP luminescence, 38.5C; 320,000 tested, 1% active; growth rescue, % at 18.8 µM; S. cerevisiae Mot1-301 growth rescue; percent above DMSO median, 100 means doubled;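 active = every valid replicate shows activation above 250% relative to neutral control wells; inactive = the rest, any valid replicate at or below 250%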;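 also: OY570 slx delta 5 strain wells were the positive control but not used for scaling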
NALP1 inh: NALP1 inflammasome inhibitors in reconstituted yeast, colorimetric, S. cerevisiae, triplicate retest. S. cerevisiae NALP1/ASC/caspase-1 growth, X-gal OD620, 72 h. inhibition, % at 10 µM. 280,000 tested, 0.61% active; in the data active = inhibition mostly above about 24%, no sharp cut-off; inactive = mostly below about 32%
NLRP3 yeast inh: NALP3 inflammasome inhibitors in reconstituted yeast, primary screen, luminescence, uHTS; Yeast reconstituted NLRP3/ASC/caspase-1, beta-gal luminescence, 24 h; inhibition, % at 10 µM; 330,000 tested, 0.39% active;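 active = inhibition of 50% or more; inactive = inhibition below 50%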;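 also: plate controls were induced DMSO wells for no effect and uninduced yeast grown without galactose for full effect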
Active calls of the source: *; x = not tested or not shown. Most compounds without a hit are left out; they make up all but 1.8% or so of the library.

SMILES	PolyA inh	Mot1-301 SUMO	NALP1 inh	NLRP3 yeast inh
COc1cccc(C(=O)O/N=C(\N)Cc2ccc(Cl)cc2)c1	-67.3	32.5	77.3*	17.3
CC[C@@H]1CCCCc2ccccc2[C@H](C(=O)C[C@@H](O)CC(C)=O)OC1=O	x	11.0	x	17.6
Cc1ccccc1NC(=O)CCC(=O)OCC(=O)c1cccc([N+](=O)[O-])c1	18.9	-5.4	10.0	-3.8
CCCOC(=O)C1=C(C)N(C)C(=O)NC1c1cc2c(cc1[N+](=O)[O-])OCO2 (stereo unspecified)	-4.4	353.6	0.8	-26.6
Nc1c2c(nc3ccc(Br)cc13)N(Cc1ccccc1)CC2	-5.1	-12.8	55.5*	15.6
COc1ccc(S(=O)(=O)N2CCCCC2C(=O)O)cc1OC (stereo unspecified)	0.2	-14.4	-3.9	1.7
Nc1ccc(N=Nc2ccc(N)cc2)cc1	-6.5	72.2	16.8	35.0
COCCSc1nnc(NC(=O)Cc2cccs2)s1	6.9	52.2	-9.4	1.4
Cc1ccc(NCCC(=O)c2ccc(Cl)c(Cl)c2)cc1	-19.1	-12.9	18.2	1.5
CCC(CC)NC(=O)C1CCN(S(=O)(=O)c2cccs2)CC1	19.9	-23.0	33.2*	13.7
COc1ccc(NC(=O)C2CCN(S(C)(=O)=O)CC2)cc1Cl	-19.0	325.3*	11.5	7.1
CCN(CC)C(=O)C1CCN(S(=O)(=O)c2cccc3nonc23)CC1	-4.7	-0.1	43.1*	-9.1
Cc1cccc(Cc2nnc(CCC(=O)N(C)C3CCOC3)o2)c1 (stereo unspecified)	11.2	313.4	9.3	3.9
CC1=C(C(=O)OC(C)C)C(c2cccs2)N2C(=O)CCSC2=N1 (stereo unspecified)	-8.8	0.3	18.7	16.9
COC(=O)CC(N)c1ccc(OC)c2ccccc12 (stereo unspecified)	0.4	-11.8	36.1*	25.3
O=[N+]([O-])c1cccc(C2NCC(c3ccccc3Cl)c3c2[nH]c2ccccc32)c1 (stereo unspecified)	-6.8	564.1*	-2.8	2.9
Cc1cccnc1NC(=O)Nc1ccc(F)cc1	7.7	9.1	27.8*	27.0
CCN1CCN(Cc2ccc(NC(=O)c3cc(NC(=O)c4nccnc4N)cc(OC)c3)cc2C(F)(F)F)CC1	4.7	352.9*	x	10.3
Cn1c(SCc2ccccc2Br)nc2ccccc2c1=O	-22.2	5.1	10.1	26.4
COc1ccccc1C(=O)NCC(=O)OCc1csc(-c2ccccc2)n1	-14.2	347.7	21.9	9.6
CC(=O)c1cccc(NC(=S)NC(=O)c2ccc(C)cc2Cl)c1	-12.2	24.3	37.2*	8.7
COc1ccc(OC)c(NC(=O)C2CCN(S(=O)(=O)c3cccs3)CC2)c1	3.1	-2.2	39.0*	2.2
COC(=O)C1=C(C)NC(=O)NC1c1ccc(OC(=O)c2ccco2)cc1 (stereo unspecified)	21.3	-11.3	17.9*	-0.3
CCC(CO)N=CC1=C(O)CC(C)(C)CC1=O (stereo unspecified)	2.4	0.5	-11.6	19.1
COc1cnc(-c2ccccn2)nc1Oc1ccccc1	-23.2	-4.5	21.3*	12.1
SMILES	PolyA inh	Mot1-301 SUMO	NALP1 inh	NLRP3 yeast inh
COc1ccc(-c2cc(C(=O)N3CC4(C)CC3CC(C)(C)C4)no2)cc1OC (stereo unspecified)	8.2	878.7*	-0.4	-6.0
S=C(NCC1CCCO1)NC12CC3CC(CC(C3)C1)C2 (stereo unspecified)	-12.1	-20.5	19.8*	22.3
COc1ccc(F)cc1S(=O)(=O)N1CCN(Cc2ccc3c(c2)OCO3)CC1	-7.0	8.1	12.6	1.8
O=C(CSCc1cc(=O)[nH][nH]1)Nc1ccc(F)cc1	-1.7	29.3	5.3	24.5
Fc1ccccc1NC(=S)NCCc1cccc(Cl)c1	x	8.6	29.8*	16.0
CN(Cc1ccccc1)C(=O)CSc1nc2cc(C(=O)N3CCC(C(N)=O)CC3)ccc2c(=O)n1-c1ccccc1	0.5	-7.9	x	-20.4
CCCNC(=O)c1nnsc1S(=O)(=O)c1ccc(Cl)cc1	x	x	104.1*	38.7
Cc1ccc2nc3c(cc(C(=O)NCCc4ccccc4)c(=N)n3CCN3CCOCC3)c(=O)n2c1	9.4	-3.4	-17.8	18.1
CN(C)CCNc1nc(S(=O)(=O)c2ccccc2)c(Cl)s1	14.4	355.4*	9.3	5.1
Oc1ccc(/C=N/n2c(-c3ccccc3)n[nH]c2=S)cc1	6.8	19.7	-4.5	20.5
Nc1nc(SCC(=O)c2cc3ccccc3o2)n[nH]1	28.5	1.7	21.5*	-2.1
CCc1c(C)c(C#N)c2nc3ccccc3n2c1NCCN(C)C	-6.6	-10.2	32.2*	36.1
COc1ccc(Cl)cc1NC(=O)CN1CCCC1	17.8	1.2	4.9	20.6
O=C(CSc1nnc(-c2ccncc2)o1)N1CCCCCC1	-1.8	x	-5.8	x
COc1ccc(NC(C)=O)cc1CNC(=O)COc1c(C)c(C)cc(C)c1C	12.1	-23.4	20.0	-9.9
COc1cc(/C=C(\C#N)c2nc3ccccc3[nH]2)cc(Br)c1OCc1ccccc1	-16.5	486.9*	21.1	13.7
O=C(NC1CCN(Cc2ccccc2)CC1)C1COc2ccccc2O1 (stereo unspecified)	-45.5	273.3*	8.3	26.6
Cc1cc(C)c(C)c(OCC(=O)N2CCOCC2)c1	28.6	-10.8	43.7*	12.8
Cc1ccc(OCCCCN(C)Cc2ccccc2)c(Br)c1	-81.9	95.4	51.3*	20.0
CCC(=O)N(Cc1cc(=O)[nH]c2ccccc12)c1ccccc1	12.7	-3.7	-7.0	-1.9
CSCC[C@H](NC(=O)C1CCN(S(=O)(=O)c2ccc(C)cc2)CC1)C(=O)NC1CCS(=O)(=O)C1 (stereo partly specified)	-8.0	302.8	25.0	5.1
Cc1cc(C)n2c(Nc3ccc4c(c3)OCCO4)c(-c3ccccc3)nc2n1	-2.1	-1.5	10.7	6.2
Cc1ccc(NC(=O)c2oc3ccccc3c2NC(=O)c2ccc3c(c2)OCO3)cc1	5.6	34.5	31.4*	6.4
O=C(O)CCn1c(-c2ccccc2)cc2ccccc21	9.4	x	34.5*	-8.2
CC(=O)c1c(N2CCCC2)[nH]c(-c2ccccc2)nc1=S	0.3	25.8	-1.7	13.6
SMILES	PolyA inh	Mot1-301 SUMO	NALP1 inh	NLRP3 yeast inh
CCOC(=O)C1(CCOc2ccccc2)CCN(Cc2ccc(F)c(OC)c2)CC1	-2.8	-7.6	10.0	27.5
O=C(C1CC(c2ccc(F)cc2)=NO1)N1CCN(Cc2ccccc2)CC1 (stereo unspecified)	1.9	317.6*	11.7	25.6
CN(C)c1ccnc(Oc2ccc(C(C)(C)C)cc2)c1C#N	9.0	355.6*	28.5	6.7
Cc1ccc(-c2c3c(=O)n(C)c(=O)n(C)c3cn2Cc2cccnc2)cc1	-15.8	220.7	-21.5	8.3
O=C(NC(=S)Nc1ccccc1)c1cc([N+](=O)[O-])ccc1N1CCOCC1	-26.9	12.8	26.5*	22.6
Cc1ccccc1CSCCNC(=O)CCSc1ccccc1	12.2	321.9*	4.2	15.6
